Test results as given in PubChem BioAssay.
Active and inactive are the calls of the source.

How the values were obtained:
[1] = compounds binding Alexa647 anti-His antibody – biochemical, small-molecule microarray, 635 nm fluorescence, artefact control for SMM control protein annotation, primary screen (AID 1128); conditions: higher = more signal;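 note: score merges feature fluorescence with signal-to-noise for each printed compound spot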
[2] = system: Human papillomavirus type 1a E7 protein (residues 1-88); assay: HPV1a E7 small-molecule binders, primary screen, biochemical, small-molecule microarray, residues 1-88, 635 nm (AID 1129); conditions: small-molecule microarray binding, fluorescence 635 nm; higher = more signal
[3] = molecular target: Focal adhesion kinase 1 (Homo sapiens) (UniProt Q05397); assay: PTK2 protein binding on printed compound slides – biochemical, small-molecule microarray, 635/667 nm fluorescence, BSA, DTT, primary screen (AID 1130); conditions: 635 nm fluorescence, higher = more signal;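 note: composite of spot emission at 667 nm and signal to noise over triplicate slides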
Chain of Focal adhesion kinase 1 (Homo sapiens) (Q05397 whole entry, looked up): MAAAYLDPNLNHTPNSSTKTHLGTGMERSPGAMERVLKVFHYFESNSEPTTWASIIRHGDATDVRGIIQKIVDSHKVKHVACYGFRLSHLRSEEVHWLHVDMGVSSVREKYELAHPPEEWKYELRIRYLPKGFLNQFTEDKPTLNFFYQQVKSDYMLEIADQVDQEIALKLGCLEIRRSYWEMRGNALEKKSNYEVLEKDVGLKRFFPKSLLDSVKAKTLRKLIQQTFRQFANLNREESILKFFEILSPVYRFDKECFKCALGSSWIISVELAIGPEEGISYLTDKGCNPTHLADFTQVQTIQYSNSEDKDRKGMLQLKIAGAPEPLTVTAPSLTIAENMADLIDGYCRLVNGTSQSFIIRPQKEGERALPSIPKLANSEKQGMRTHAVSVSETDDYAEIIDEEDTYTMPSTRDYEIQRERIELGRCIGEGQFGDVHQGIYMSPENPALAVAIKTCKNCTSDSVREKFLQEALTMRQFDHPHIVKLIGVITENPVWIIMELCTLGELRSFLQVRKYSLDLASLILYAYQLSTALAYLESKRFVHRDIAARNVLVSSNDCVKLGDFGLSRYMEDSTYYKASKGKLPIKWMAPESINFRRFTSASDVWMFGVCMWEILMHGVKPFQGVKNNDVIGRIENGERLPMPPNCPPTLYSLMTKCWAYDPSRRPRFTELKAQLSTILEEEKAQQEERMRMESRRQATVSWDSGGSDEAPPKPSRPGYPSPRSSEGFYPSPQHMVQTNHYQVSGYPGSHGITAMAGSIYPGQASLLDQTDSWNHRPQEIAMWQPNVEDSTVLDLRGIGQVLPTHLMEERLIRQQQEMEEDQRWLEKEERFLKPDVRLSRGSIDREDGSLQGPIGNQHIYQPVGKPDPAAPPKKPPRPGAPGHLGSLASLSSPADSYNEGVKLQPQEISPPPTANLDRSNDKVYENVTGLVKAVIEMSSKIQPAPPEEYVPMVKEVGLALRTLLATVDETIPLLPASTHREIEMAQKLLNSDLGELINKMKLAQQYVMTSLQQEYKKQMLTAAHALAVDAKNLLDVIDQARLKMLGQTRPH

[4] = system: Fibrinogen (Alexa647-labelled); assay: Alexa647-fibrinogen binding to printed small molecules – biochemical, small-molecule microarray, 635/667 nm fluorescence, artefact control for SMM control-protein annotation, profiling panel (AID 1131); conditions: fibrinogen-A647 binding fluorescence, higher = more signal;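 note: z-score merges 667 nm fluorescence with per-spot signal-to-noise over triplicate slides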
[5] = molecular target: Follistatin (Homo sapiens) (UniProt P19883); assay: FST protein binding to printed compounds – biochemical, small-molecule microarray, 635/667 nm fluorescence, primary screen (AID 1132); conditions: 635 nm fluorescence, higher = more signal
Chain of Follistatin (Homo sapiens) (P19883 whole entry, looked up): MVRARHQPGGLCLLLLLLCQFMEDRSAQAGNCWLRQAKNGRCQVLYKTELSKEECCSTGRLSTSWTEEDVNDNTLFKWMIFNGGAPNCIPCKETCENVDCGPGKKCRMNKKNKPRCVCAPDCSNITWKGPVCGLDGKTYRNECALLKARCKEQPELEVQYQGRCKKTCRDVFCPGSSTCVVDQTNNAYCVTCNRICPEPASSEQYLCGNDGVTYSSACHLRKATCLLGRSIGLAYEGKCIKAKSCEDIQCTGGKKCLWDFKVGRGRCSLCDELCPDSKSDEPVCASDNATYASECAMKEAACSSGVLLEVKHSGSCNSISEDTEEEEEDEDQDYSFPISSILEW

[6] = molecular target: Fibroblast growth factor 2 (Homo sapiens) (UniProt P09038); assay: basic fibroblast growth factor binding to printed compounds – biochemical, small-molecule microarray, 635/667 nm fluorescence, primary screen (AID 1133); conditions: FGF2, fluorescence 635/667, higher = more signal
Chain of Fibroblast growth factor 2 (Homo sapiens) (P09038 whole entry, looked up): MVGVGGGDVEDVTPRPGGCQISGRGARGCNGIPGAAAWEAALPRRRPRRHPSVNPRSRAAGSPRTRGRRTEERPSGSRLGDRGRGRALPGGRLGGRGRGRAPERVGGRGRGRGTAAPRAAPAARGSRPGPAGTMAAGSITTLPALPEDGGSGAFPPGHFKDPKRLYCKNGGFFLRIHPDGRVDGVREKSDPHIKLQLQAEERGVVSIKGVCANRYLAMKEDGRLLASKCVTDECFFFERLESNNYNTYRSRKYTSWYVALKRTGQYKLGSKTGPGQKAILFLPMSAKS

[7] = JC-1 mitochondrial potential readout, lung cancer cells – cell-based, A549, JC-1 fluorescence, basal, 24 h, 100 nL, profiling panel (AID 1138); conditions: higher = more signal;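 note: A549 lung adenocarcinoma cells under basal conditions with no added stimulus; test concentration not given here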
Lefty1 = Lefty1 protein binding to printed compounds – biochemical, small-molecule microarray, 635/667 nm fluorescence, primary screen (AID 1139); conditions: fluorescence 635/667, higher = more signal
[8] = system: wheat germ agglutinin (Triticum aestivum), Alexa647-labelled; assay: Alexa647-WGA lectin binding to printed small molecules – biochemical, small-molecule microarray, 635/667 nm fluorescence, artefact control for SMM control-protein annotation, profiling panel (AID 1140); conditions: WGA-A647 binding, 635 nm fluorescence, higher = more signal;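 note: score merges 667 nm feature emission with signal to noise over triplicate slides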
[9] = molecular target: Luciferin 4-monooxygenase (Photinus pyralis) (UniProt P08659); assay: inhibition of purified Photinus pyralis luciferase – biochemical, luminescence, purified enzyme, 2006 set, primary screen (AID 1141); conditions: purified firefly luciferase, SteadyGlo luminescence, 30 min; higher = more signal, called active from +8 up or from −8 down;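 note: cell-free assay with purified firefly luciferase at 100 ng per well in PBS; test concentration not given here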
Chain of Luciferin 4-monooxygenase (Photinus pyralis) (P08659 whole entry, looked up): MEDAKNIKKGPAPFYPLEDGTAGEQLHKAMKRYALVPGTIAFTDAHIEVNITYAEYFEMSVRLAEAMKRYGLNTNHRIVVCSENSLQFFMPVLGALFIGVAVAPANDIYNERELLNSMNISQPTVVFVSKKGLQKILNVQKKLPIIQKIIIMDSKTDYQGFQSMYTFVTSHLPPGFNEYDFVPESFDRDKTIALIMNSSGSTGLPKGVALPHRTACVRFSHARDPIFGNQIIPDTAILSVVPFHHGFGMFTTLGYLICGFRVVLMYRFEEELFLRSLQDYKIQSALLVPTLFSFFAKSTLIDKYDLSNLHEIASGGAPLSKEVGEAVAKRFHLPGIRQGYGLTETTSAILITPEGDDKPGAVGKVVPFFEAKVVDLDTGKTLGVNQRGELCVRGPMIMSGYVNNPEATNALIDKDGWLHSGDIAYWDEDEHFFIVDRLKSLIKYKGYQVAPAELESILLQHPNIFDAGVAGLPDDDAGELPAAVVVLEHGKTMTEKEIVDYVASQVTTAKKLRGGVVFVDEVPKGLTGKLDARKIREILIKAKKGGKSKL

Row | SMILES | composite z-score [1] | composite z-score [2] | composite z-score [3] | composite z-score [4] | composite z-score [5] | composite z-score [6] | z-score [7] | composite z-score (Lefty1) | composite z-score [8] | z-score [9]
1 | COc1ccc(C#Cc2ccc3c(c2)[C@]2(C(=O)N3)[C@H](C(=O)Nc3nc4ccccc4s3)[C@H]3C(=O)O[C@H](c4ccccc4)[C@H](c4ccccc4)N3[C@@H]2c2ccccc2OCCO)cc1 | 0.395 | 1.1 | 0.446 | 0.969 | 1.16 | 0.0821 | -1.98 | 0.262 | 0.371 | -0.364 (inactive)
2 | O=C1O[C@H](c2ccccc2)[C@H](c2ccccc2)N2[C@H]1[C@@H](C(=O)O)[C@]1(C(=O)Nc3ccc(C#CC4(O)CCCCCC4)cc31)[C@H]2c1ccc(O)cc1 | 0.401 | 0.391 | 0.016 | -0.132 | -0.0848 | -0.201 | -0.697 | 0.0963 | 0.211 | -0.828 (inactive)
3 | COCCOC(=O)N1C(=O)[C@@]2(c3cc(C#CCC(C(=O)OC)C(=O)OC)ccc31)[C@H](C(=O)NC[C@H](O)c1ccccc1)[C@H]1C(=O)O[C@H](c3ccccc3)[C@H](c3ccccc3)N1[C@@H]2c1ccc(O)cc1 | 2.58 | 1.17 | 0.983 | -0.6 | 0.22 | 0.501 | -0.464 | 0.464 | 1.02 | -0.296 (inactive)
4 | COC(=O)[C@@]1(Cc2ccc(F)cc2)[C@H]2c3cc(C(=O)N(C)C)n(Cc4c(CO)[nH]cc(C)c4=O)c3C[C@H]2CN1C(=O)c1ccccc1 | 0.394 | 0.453 | 0.0551 | -0.466 | -0.198 | -0.197 | 0.932 | -0.0191 | 0.406 | 0.593 (inactive)
5 | Cc1nc2cc(Br)ccc2c(=O)n1Cc1cccc(O)c1 | 0.391 | 0.941 | 0.872 | 0.539 | 1.38 | 1.81 | 0.287 | 1.22 | 0.334 | 6.4 (inactive)
6 | COCCCNC(=O)[C@@H]1c2ccccc2C(=O)N(C2Cc3ccccc3C2)[C@H]1c1ccc(CO)cc1 | 3.04 | 1 | 0.407 | -0.284 | 1.08 | 1.35 | 2.76 | 0.278 | -0.196 | -0.714 (inactive)
7 | CO[C@H]1O[C@H](CO)[C@@H](OC(=O)Nc2ccc(C#N)cc2)[C@@H]2OC(=O)[C@H](Cc3cccc(Br)c3)C/C=C/C[C@@H](Cc3cccc(Br)c3)C(=O)O[C@@H]12 | 1.26 | 0.776 | -0.611 | 0.448 | 1.2 | 0.707 | 1.39 | 1.13 | 0.655 | 0.782 (inactive)
8 | CN1C=C(C(=O)OCCS(C)(=O)=O)C(C(=O)OCCS(C)(=O)=O)=CC(c2ccc(CO)cc2)=CC1c1cccs1 (stereo not given) | 1.48 | 0.577 | 0.0037 | 0.983 | 0.793 | 0.509 | 2.1 | 0.644 | 0.21 | -1.63 (inactive)
9 | CC(=O)NCCCC[C@@H]1NC(=O)[C@@H]2C[C@H](C(=O)NCCCCCCN)[C@H](c3cccc(OCCO)c3)N2C1=O | 1.86 | 0.286 | 0.367 | 1.01 | 0.382 | -0.0704 | 0.266 | -0.555 | 1.11 | -0.352 (inactive)
10 | COC(=O)[C@@]1(Cc2ccc(OC)cc2)[C@H]2c3cc(C(=O)N4CCCC4)n(Cc4ccc(S(C)(=O)=O)cc4)c3C[C@H]2CN1C(=O)c1ccccc1 | 0.486 | 1.26 | 0.721 | 0.996 | 0.0078 | -0.184 | 1.26 | -0.0956 | 0.479 | 0.922 (inactive)
11 | O=C(NCC(O)CO)[C@@]1(CCS(=O)(=O)c2ccccc2)COC(c2ccc(OCCCO)cc2)=N1 (stereo not given in full) | 2.29 | 1.17 | 0.204 | 0.904 | 1.36 | 1.28 | -0.583 | -0.682 | 0.41 | 0.405 (inactive)
12 | CCCNC(=O)[C@@]1(Sc2ccc(C)cc2)CC(=O)N(C2CCCCC2)[C@@H]1c1ccc(CO)cc1I | 1.53 | 1.2 | 0.996 | 0.146 | -0.182 | 0.128 | 1.04 | -0.351 | 0.73 | -0.0779 (inactive)
13 | C=CCC(OC(C)=O)[C@@H]1[C@@H](N(Cc2cccc3ccccc23)C(=O)c2ccc(-c3ccccc3)cc2)c2cc(OCCCO)ccc2N1C(=O)c1ccc(-c2ccccc2)cc1 (stereo not given in full) | -0.811 | 0.488 | -0.132 | -0.123 | 0.353 | -0.0952 | 0.758 | 0.0683 | 0.204 | -0.0873 (inactive)
14 | C=C(COC)/C(=C/C[C@@H](OC(C)=O)c1ccc(CO)o1)c1cc(C(=O)OC)ccc1OC | 0.291 | 0.091 | -0.198 | -0.341 | 0.758 | -0.314 | 0.173 | 0.933 | -0.188 | -1.53 (inactive)
15 | NC(=O)[C@@H]1[C@H]2C(=O)O[C@H](c3ccccc3)[C@H](c3ccccc3)N2[C@H](c2ccc(OCCO)cc2)[C@@]12C(=O)Nc1ccc(C#CCCO)cc12 | 2.24 | 0.988 | 0.215 | 0.639 | 0.89 | 0.396 | -0.399 | -0.143 | 0.659 | -2.01 (inactive)
16 | COc1cc(NN2C(C(O)C3CCCCC3)C=CC3C(=O)N(c4ccccc4)C(=O)C32)cc(OC)c1OC (stereo not given) | 1.96 | 1.26 | 0.724 | 0.964 | 0.459 | -0.776 | -0.0727 | -0.175 | 1.23 | -0.45 (inactive)
17 | O=C1C2C=CC(C(O)c3ccc(I)cc3)N(Nc3ccccc3)C2C(=O)N1c1ccccc1 (stereo not given) | 1.45 | 1.19 | 0.83 | 0.907 | 0.862 | 0.0891 | -0.0457 | -0.358 | 1.44 | -0.102 (inactive)
18 | C=C(COC)C(=O)CC[C@H](OC(C)=O)c1ccc(OCCO)cc1 | 0.943 | 0.0389 | -0.267 | -0.0148 | 1.51 | 1.43 | -0.686 | 1.46 | 0.777 | -0.574 (inactive)
19 | [N-]=[N+]=Nc1ccccc1C[C@]1(C(=O)O)N=C(c2ccc(OCCCO)cc2)O[C@H]1c1ccccc1 | 0.133 | 0.612 | -0.0641 | 0.282 | 0.968 | -0.619 | 0.12 | -0.605 | 0.801 | -3.91 (inactive)
20 | CC(C)C(CO)N1C(=O)[C@@H]2[C@H]3C(=O)OCC=C[C@H]3OC23C=CCN(C(C)(C)C)C(=O)[C@@H]13 (stereo not given in full) | -0.54 | -1.09 | -0.513 | -0.0751 | 0.277 | -0.405 | -1.76 | 0.503 | -0.0676 | -0.159 (inactive)
21 | O=C(O)[C@@H]1C[C@@H]2C(=O)N3CCC[C@H]3C(=O)N2[C@@H]1c1cccc(OCCO)c1 | 3.41 | 1.31 | 2.47 | 0.977 | 1.41 | 1.4 | 0.729 | 1.7 | 1.69 | -0.485 (inactive)
